An excerpt weighted towards active compounds, which were near 0.99% of everything screened.
NS1 function inh: qHTS Assay for Inhibitors of Influenza NS1 Protein Function. Potency, µM (titrated, usually from 46.1 µM), inactives show top-dose activity, positive = more growth. 0.4% of 270,000 active. AID 2326, 2010; calls by dose curve; note: actives are rising curves; nearly all actives have a fitted effect of over 50% in size
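In this qHTS, NS1 from influenza A is expressed in budding yeast, where it slows growth. Cells are switched from glucose to 2% galactose medium (pH 6.0, -URA), treated with compound, and growth recovery is read at OD600.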
AmpC inh detg: qHTS Inhibitors of AmpC Beta-Lactamase (assay with detergent). AmpC hydrolysis of nitrocefin, absorbance 480 nm, 0.01% Triton. 0.041% of 370,000 active. Potency, µM (doses to about 114 µM), without a hit: at the top dose activity change, negative = inhibition, most hits filed as inhibitors;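 note: 0% = no-compound wells and -100% = no-enzyme wells; nearly all actives have a fitted effect of over 25% in size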
Target sequence (P00811 whole entry, looked up): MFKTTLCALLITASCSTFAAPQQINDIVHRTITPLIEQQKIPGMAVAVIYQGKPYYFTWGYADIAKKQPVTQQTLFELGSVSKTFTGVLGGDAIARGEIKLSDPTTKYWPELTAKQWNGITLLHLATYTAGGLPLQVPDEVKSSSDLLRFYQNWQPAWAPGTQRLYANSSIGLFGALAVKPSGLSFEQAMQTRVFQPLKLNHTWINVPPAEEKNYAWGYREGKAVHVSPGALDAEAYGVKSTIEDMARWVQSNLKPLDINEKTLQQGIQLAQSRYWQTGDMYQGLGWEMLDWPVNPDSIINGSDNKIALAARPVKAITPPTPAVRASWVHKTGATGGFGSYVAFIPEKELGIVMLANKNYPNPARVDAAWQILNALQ
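20 mM phosphate pH 7.0 + 0.01% (detergent screen) or 0.0001% Triton X-100; 5.3 nM AmpC reagent; cpd preinc 15 min RT; nitrocefin (800 uM stock) to start; A480 q20 s × 4 min; Activity was normalised to no-enzyme and no-compound control wells.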
AmpC inh no detg: qHTS Inhibitors of AmpC Beta-Lactamase (assay without detergent); P00811; AmpC nitrocefin hydrolysis, absorbance 480 nm, 0.0001% Triton; 0.52% of 330,000 active; Potency, µM (highest dose often 57.1 µM), for inactives: at the highest dose activity change, negative = inhibition, usual class: inhibitors;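 note: plate controls were no compound for no effect and no enzyme for full effect; nearly all actives have a fitted effect of over 20% in size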
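20 mM phosphate pH 7.0 + 0.01% (detergent screen) or 0.0001% Triton X-100; 5.3 nM AmpC reagent; cpd preinc 15 min RT; nitrocefin (800 uM stock) to start; A480 q20 s × 4 min; Activity was normalised to no-enzyme and no-compound control wells.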
SARS PLP yeast: qHTS of Yeast-based Assay for SARS-CoV PLP. 0.19% of 330,000 active. AID 485353, 2010. Potency, µM (series often up to 32.9 µM), without a hit: at the top dose activity, positive = growth rescue, hits mostly activators. S. cerevisiae expressing SARS-CoV PLpro, growth rescue; calls by dose curve; note: 0% is about no effect; nearly all actives have a fitted effect of over 55% in size
AMA1-RON2 inh: qHTS for Inhibitors of AMA1-RON; Towards Development of Antimalarial Drug Lead: Primary Screen. Plasmodium falciparum AMA1 (3D7) - RON2 peptide interaction. AlphaScreen AMA1-biotinylated RON2 peptide binding. Potency, µM (highest dose often 58.2 µM), without a hit: at the top dose activity change, negative = inhibition, hits mostly inhibitors. 0.2% of 360,000 active;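 note: 0% = vehicle wells and -100% = peptide control; nearly all actives have a fitted effect of over 45% in size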
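AMA1 (3D7) with his tag at 25 nM final met compounds first, then biotinylated RON2 peptide at 25 nM; detection used donor plus acceptor beads, 10 µg/mL apiece, read by AlphaScreen after 30 min at room temperature.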
An asterisk follows results filed as active; ? = inconclusive; · = not tested or not shown; [ ] = dose if it differs, or a comment. Unless noted, calls come from the whole dose curve; as a rule, active = well fitted curve in the direction sought with a large enough effect; inconclusive = small, poorly fitted or top-dose-only effect, or another doubt; inactive = no such curve, though single readings can be large; an effect the other way counts as inactive or inconclusive. Potency is the fitted concentration of half-maximal effect.

SMILES | NS1 function inh | AmpC inh detg | AmpC inh no detg | SARS PLP yeast | AMA1-RON2 inh
Cc1ccc(C)c(NS(=O)(=O)c2ccc3c(c2)Cc2cc(S(=O)(=O)Nc4cc(C)ccc4C)ccc2-3)c1 | 9% | -9% | 7.9µM* | -10% | 20%
CCN(CC)c1cc(C)c2cc(NC(=O)/C=C/c3ccc(C)cc3)ccc2n1 | · | -6% | · | · | ·
CCC(=O)Nc1ccccc1-c1nc2ccccc2n(CC(=O)c2ccc(C)c(C)c2)c1=O | · | -3% | · | · | ·
COc1ccc(NC(=O)c2cccc(Oc3ccc([N+](=O)[O-])cc3Cl)c2)cc1 | ? | ? | 2.5µM* | -8% | ?
Nc1nc2c(nc(Br)n2C2O[C@H]3COP(=O)(O)O[C@@H]3C2O)c(=O)[nH]1 (stereo not given in full) | -1% | · | · | · | ·
CCOC(=O)CSC1=Nc2ccccc2C2=NC(CCC(=O)NCc3ccccc3)C(=O)N12 (stereo not given) | · | 7% | · | · | ·
COC1=C(Nc2ccccc2)C(=O)c2ccccc2C1=O | -11% | 0% | -29% | 7% | 10µM*
CCN(CC)c1ccc(/C=N\N2CCN(Cc3ccc(C)cc3)CC2)cc1 | 5% | -10% | 24% | -1% | 8.9µM*
COc1ccc([C@H]2[C@H](C(=O)C(C)(C)C)N3N=Cc4ccccc4C3C23C(=O)OC(C)(C)OC3=O)cc1 (stereo not given in full) | 7% | -4% | -22% | -7% | 11%
Cc1c(/C=N/NC(=O)CNc2ccccc2)c2ccccn2c1C(=O)c1ccc(Cl)cc1 | ? | 0% | 2.5µM* | 5% | -12%
Cc1cccc(/C=C(\C(=O)O)c2ccc(S(=O)(=O)N3CCCC3)s2)c1 | · | · | 32µM* | -7% | -29%
O=c1c(C(c2ccccc2)c2c(O)sc3ccccc3c2=O)c(O)sc2ccccc12 | -19% | -3% | 16µM* | -6% | 0%
CC(=O)c1ccc(NC(=O)c2cccc(NC(=O)N3CCSc4ncccc43)c2)cc1 | · | 20% | · | · | ·
O=C(c1ccco1)N1CCN(c2c(-c3ccccc3)c3cc(Cl)ccc3[nH]c2=O)CC1 | · | ? | 91% | 2% | 2%
O=C1NN(c2ccccc2)C(=O)C1=Cc1ccccc1O | · | · | · | · | 5%
Oc1ccc2c(c1)OCC1(O)Cc3cc(O)c(O)cc3C21 (stereo not given) | · | · | · | · | 13µM*
COc1ccccc1C(=O)Nc1ccc(NC(=O)c2cccs2)cc1 | · | 17% | · | · | ·
CC1=NN(c2ccc(C)cc2)C(=O)/C1=C/c1ccc(-c2cc([N+](=O)[O-])ccc2O)o1 | 18% | -11% | 16µM* | 4% | -23%
O=c1cc(-c2ccc(F)cc2)nc(SCc2nc(-c3ccccc3Cl)no2)[nH]1 | · | 18% | · | · | ·
Cc1nc(N2CCN(C(=O)c3cccs3)CC2)c2c3c(sc2n1)CCCC3 | -47% | 35µM* | 48% | 1% | -4%
COc1cccc(C(=O)NC2C(=O)N3C(C(=O)O)=C(COC(C)=O)CSC23)c1 (stereo not given) | · | ? | -26% | -3% | 7%
CCC(=O)NC(c1cccs1)c1cc([N+](=O)[O-])c2cccnc2c1OC (stereo not given) | · | ? | 131% | -1% | ·
Cc1cc(C)c(NC(=O)CN2C(=O)CCn3nc(-c4cccn4C)cc32)c(C)c1 | · | 0% | · | · | ·
CC1=C(CC(=O)c2ccc(Cl)cc2)C(=O)c2ccccc2C1=O | 29% | -5% | -48% | -14% | 12µM*
Cc1ccc(N2C(=O)C3C(C2=O)N2C(c4cccs4)C4C(=O)N(c5ccc(C)cc5)C(=O)C4N2C3c2cccs2)cc1 (stereo not given) | 2.5µM* | -11% | 19% | 16% | 5%[11.6 µM]
SMILES | NS1 function inh | AmpC inh detg | AmpC inh no detg | SARS PLP yeast | AMA1-RON2 inh
O=C(N/N=C/c1ccc[nH]1)c1cc2ccccc2cc1O | -25% | -7% | 14µM* | 2% | 91%
COc1ccccc1NC(=O)C1CCN(S(=O)(=O)c2ccc3c(c2)oc(=O)n3C)CC1 | · | 5% | · | · | ·
O=C1NC(=S)N(c2ccc(F)cc2)C(=O)/C1=C\c1ccoc1 | · | 1% | -40% | 1% | -16%
COc1ccc(N2C(=O)/C(=C/c3ccc(C)o3)C(=O)NC2=S)cc1 | 14% | -5% | -19% | -3% | -3%
Cc1ccc(C(=O)NC(=S)Nc2c(C)ccc3nsnc23)cc1 | 16% | ? | -38% | 13µM* | -6%
O=C(CC1SC(=O)N(c2ccccc2)C1=O)Nc1ccc(Br)cc1 (stereo not given) | 6% | -6% | 8.9µM* | -5% | 77%
CCN(CC)c1ccc(NC(=O)CSc2nc(C)cc(=O)[nH]2)cc1 | -3% | -13% | -12% | 1% | -1%
O=C(NCC1CCN(Cc2cccc(F)c2)CC1)c1cc2ccc3cccnc3c2[nH]1 | · | 1% | · | · | ·
CSc1nc(SCCO)c2sc3nc(-c4ccco4)c4c(c3c2n1)CC(C)(C)OC4 | 1% | -13% | 2% | 7% | 2%
Cc1nn(C2CCS(=O)(=O)C2)c(Cl)c1/C=C/C(=O)OCC(=O)Nc1ccccc1OC(F)F (stereo not given) | -10% | -12% | -2% | -4% | 10%
CC(C)N1C/C(=C/c2cccnc2)C(=O)/C(=C/c2cccnc2)C1 | -13% | 3% | -2% | -4% | 3%
CC1CCN(c2ccccc2NC(=S)NC(=O)c2cccs2)CC1 | 9% | -3% | 10µM* | 13% | 61%
CCOC(=O)c1sc(NC(=O)C(C)(C)C)cc1C | -22% | ? | 10µM* | -19% | -3%
Cc1ccc(C)c(N=Nc2nc3ccccc3n2C)c1 | -148% | 0% | 5% | -21% | 11µM*
Cc1cccc(Nc2c3c(nc4nncn24)CCC3)c1C | · | 20% | · | · | ·
CCOC(=O)c1ccc(N2C(=O)C3CCCN3C2=S)cc1 (stereo not given) | · | ? | -18% | 1% | 35µM*
CCc1ccc(C2CC(=O)Oc3c2c(=O)n(C)c2ccccc32)cc1 (stereo not given) | · | -4% | · | · | ·
NC(=O)CC1(CC(=O)O)CCCCC1 | 6% | 71µM* | -31% | -10% | -7%
O=C(CC1Oc2ccccc2NC1=O)NCCCN1CCOCC1 (stereo not given) | -6% | ? | 2.5µM* | 0% | 8%
CC1CCCC(NC(=O)CSc2ncnc3ccccc23)C1C (stereo not given) | · | · | -6% | -6% | 15%
CCCN1/C(=C2/SC(=S)N(CC)C2=O)C=Cc2ccccc21 | 8% | ? | -16% | 27% | 3.2µM*
